# Inconclusive results are not listed. Active and inactive are the calls of the source. The call rests on the fitted dose curve; in most records, active means well fitted cell-killing curve with a large enough effect; inconclusive means small, poorly fitted or top-dose-only effect, or effect the other way; inactive means no such curve, though single readings can be large or run the other way.
# Test: Viability qHTS for spleen associated tyrosine kinase inhibitor (SYKi) naive MV4-11 cells (AID 1963823); further: nearly all actives have a fitted effect of over 40% in size
# Settings: MV4-11 AML viability, CellTiter-Glo luminescence, 72 h; series mostly up to 45 µM; viability (% of control): at the top concentration
# How it was run: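 Cells: MV4-11, SYK inhibitor naive, 500 per well. Treatment: library compounds, 72 hr, 37 C, 5% CO2. Read-out: CellTiter-Glo luminescence after 10 min RT.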
# Potency means the concentration at half of the fitted maximal effect.
SMILES,Potency,viability (% of control)
C=C1/C(=C\C=C2/CCC[C@]3(C)[C@@H]([C@H](C)CCCC(C)(C)O)CC[C@@H]23)C[C@@H](O)C[C@@H]1O,0.0186 µM (active),–
COc1cc(-c2cn(C)c(=O)c3cnccc23)cc(OC)c1CN(C)C,–,66.2% (inactive)
CN1C(CSCC(F)(F)F)Nc2cc(Cl)c(S(N)(=O)=O)cc2S1(=O)=O (centres undefined),–,56.8% (inactive)
CN1CCN(c2ccc(-c3cccc(CN4CCOCC4)c3)cc2NC(=O)c2c[nH]c(=O)cc2C(F)(F)F)CC1,–,62.2% (inactive)
O=C(Nc1ccc(Oc2ccc(Cl)cc2)c(Cl)c1)c1cc(I)cc(I)c1O,–,73.7% (inactive)
CC(C)(C)NCC(O)c1cc(O)cc(O)c1 (centres undefined),–,41.3% (inactive)
COc1ccc(C(=O)C2CCN(CC(=O)N(Cc3nc4c(c(=O)[nH]3)COCC4)CC3CC3)CC2)cc1,–,56% (inactive)
Cc1ccc(/C=N/n2c(-c3ccccc3)csc2=S)cc1,–,46.7% (inactive)
CCCOC(=O)c1ccc(N)cc1,–,97.3% (inactive)
CN[C@@H]1[C@@H](O)[C@@H](O[C@@H]2[C@H](O)[C@H](O[C@H]3OC(CN)=CC[C@H]3N)[C@@H](N)C[C@H]2N)OCC1(C)O (some centres undefined),–,98.9% (inactive)
CCCCCCCCCCOCC(O)CN (centres undefined),23.7 µM (active),–
COC(=O)N(C)c1c(N)nc(-c2nn(Cc3ccccc3F)c3ncccc23)nc1N,–,70.9% (inactive)
C=C1CCC[C@]2(C)C=C3OC(=O)C(C)=C3C[C@@H]12,–,64% (inactive)
COCCNCc1ccc(-c2cc3nccc(Oc4ccc(NC(=S)NC(=O)Cc5ccc(F)cc5)cc4F)c3s2)nc1,0.0164 µM (active),–
CCCCNc1ccc(C(=O)OCCOCCOCCOCCOCCOCCOCCOCCOCCOC)cc1,10.6 µM (active),–
CCCCCN(CCCOC)C(=O)C(CCC(=O)O)NC(=O)c1ccc(Cl)c(Cl)c1 (centres undefined),–,55.2% (inactive)
CC1(C)[C@@H](O)CC[C@]2(C)[C@H]3C(=O)C=C4[C@@H]5C[C@@](C)(C(=O)O)CC[C@]5(C)CC[C@@]4(C)[C@]3(C)CC[C@@H]12,inactive,–

SMILES,Potency,viability (% of control)
COc1ccccc1N1CCN(CCCCNC(=O)c2ccc(-c3ccc(C(C)=O)cc3)cc2)CC1,–,90% (inactive)
COc1ccc(NS(=O)(=O)c2ccc(N)cc2)nn1,–,83% (inactive)
CCO[C@@H]1OC(=O)C[C@@H]1NC(=O)[C@@H]1CCCN1C(=O)[C@@H](NC(=O)c1ccc(N)c(Cl)c1)C(C)(C)C,–,66.5% (inactive)
CC(=O)N1CCN(c2ccc(O)cc2)CC1,–,48.4% (inactive)
COC1(c2sc3c(N4CCOCC4)nc(-c4cnc(N)nc4)nc3c2C)COC1,0.231 µM (active),–
C#Cc1ccc(-c2ccccc2F)cc1,–,71.4% (inactive)
Cc1c(-c2ccc(-c3ccccc3F)cc2)nc2ccc(F)cc2c1C(=O)O,0.148 µM (active),–
C=C1C[C@H]2[C@@H]3C=C(C)C4=CC(=O)CC[C@]4(C)[C@H]3CC[C@]2(C)[C@@]1(OC(C)=O)C(C)=O,18.8 µM (active),–
[2H]c1nc(C)nc([2H])c1-c1cc(NC[C@@H](C)c2cccc3c(C(=O)NC)ccnc23)ncn1,–,71.1% (inactive)
Cc1ccsc1C(=CCCN1CCC[C@@H](C(=O)O)C1)c1sccc1C,–,45.1% (inactive)
C[C@]12C=CC(=O)C=C1[C@@H](F)C[C@@H]1[C@@H]2[C@@H](O)C[C@@]2(C)[C@H]1CC[C@]2(O)C(=O)CO,–,113% (inactive)
Cn1nccc1Nc1nccc(-c2cc3c(s2)C(C)(C)N(CCN2CCOCC2)C3=O)n1,3.72 µM (active),–
O=C(O)c1ccc(-n2nc(-c3ccccc3O)nc2-c2ccccc2O)cc1,16.8 µM (active),–
O=C(CCCN1CC=C(n2c(=O)[nH]c3ccccc32)CC1)c1ccc(F)cc1,–,89.6% (inactive)
NCC1CCC(C(=O)Oc2ccc(CCC(=O)O)cc2)CC1 (centres undefined),–,85.8% (inactive)
Cc1ncc(CO)c(CO)c1O,3.76 µM (active),–
Cc1ncc(CO)c(CN)c1O,–,84.3% (inactive)
